Laboratory results taken from PubChem BioAssay (EPA / NIEHS).
Records with an inconclusive call do not appear. Calls of active or inactive are those of the source. Rule for the calls, unless noted: active = hit-call score of the fitted dose curve at least 0.9, where 1 is the maximum; inactive = score below 0.9.

Columns and labels:
[1] = read-out: Interleukin-1 alpha (IL1a), IL1A (gene 3552); test: BSK_LPS_IL1a: BioMAP Diversity Plus: LPS Assay for Interleukin-1 alpha (IL1a) Biomarker Activity (AID 2283080); conditions: primary human HUVEC with PBMC; actives raise or lower the signal
Method in brief: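 HUVEC/PBMC co-culture, LPS system; 24 h after dosing; IL-1a by ELISA; gain or loss of signal fitted bidirectionally vs DMSO baseline.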

[2] = read-out: Monocyte Chemoattractant Protein-1 (MCP1), CCL2 (gene 6347); test: BSK_LPS_MCP1: BioMAP Diversity Plus: LPS Assay for Monocyte Chemoattractant Protein-1 (MCP1) Biomarker Activity (AID 2283081); conditions: primary human HUVEC with PBMC; actives raise or lower the signal;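 for AC50: secreted MCP-1 protein quantified by ELISA in culture supernatant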
Method in brief: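 ELISA read-out of MCP-1 after 24 h chemical dosing of a human umbilical vein endothelial cell/peripheral blood mononuclear cell co-culture stimulated with LPS. Gain or loss of signal fitted relative to DMSO controls.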

[3] = BSK_LPS_PGE2: BioMAP Diversity Plus: LPS Assay for Prostaglandin E2 (PGE2) Biomarker Activity (AID 2283082); conditions: primary human HUVEC with PBMC; actives raise or lower the signal;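 for AC50: secreted prostaglandin E2 measured by ELISA in LPS-stimulated co-culture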
Method in brief: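 Primary human endothelial cells and blood mononuclear cells, co-cultured with LPS, receive test chemical; PGE2 ELISA follows at 24 h, with SRB-stained parallel cultures flagging cytotoxicity.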

[4] = read-out: Tissue Factor, F3 (gene 2152); test: BSK_LPS_TissueFactor: BioMAP Diversity Plus: LPS Assay for Tissue Factor Biomarker Activity (AID 2283084); conditions: primary human HUVEC with PBMC; actives raise or lower the signal
Method in brief: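 HUVEC/PBMC co-culture, LPS-activated; CD142 ELISA read 24 h post-dose; bidirectional curve fit vs DMSO negative control.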

[5] = read-out: Tumor necrosis factor (Homo sapiens) (UniProt P01375); test: BSK_LPS_TNFa: BioMAP Diversity Plus: LPS Assay for Tumour Necrosis Factor alpha (TNFa) Biomarker Activity (AID 2283085); conditions: primary human HUVEC with PBMC; actives raise or lower the signal;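 for AC50: TNFa protein level quantified by ELISA in the co-culture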
Method in brief: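 ELISA-based TNFa endpoint in a human endothelial–PBMC co-culture sampled 24 h post-exposure. Curves were fitted in both directions using DMSO as baseline of activity.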

[6] = read-out: Vascular cell adhesion molecule 1 (VCAM1), VCAM1 (gene 7412); test: BSK_LPS_VCAM1: BioMAP Diversity Plus: LPS Assay for Vascular cell adhesion molecule 1 (VCAM1) Biomarker Activity (AID 2283086); conditions: primary human HUVEC with PBMC; actives raise or lower the signal
Method in brief: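 Measured by ELISA: VCAM-1 in LPS-activated HUVEC/PBMC co-cultures 24 h after treatment. Values reflect bidirectional fitting with DMSO as baseline.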

CD38, CD38 (gene 952) = test: BSK_SAg_CD38: BioMAP Diversity Plus: SAg Assay for CD38 Biomarker Activity (AID 2283087); conditions: primary human HUVEC with PBMC; actives raise or lower the signal
Method in brief: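 Measures CD38 on a human endothelial/PBMC co-culture driven by SEB and TSST-1, 24 h after compound exposure, using ELISA with fluorescence detection; DMSO defines baseline for bidirectional curve fitting.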

CD69, CD69 (gene 969) = test: BSK_SAg_CD69: BioMAP Diversity Plus: SAg Assay for CD69 Biomarker Activity (AID 2283089); conditions: primary human HUVEC with PBMC; actives raise or lower the signal;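 for AC50: cell surface CD69 protein quantified by ELISA with fluorescence detection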
Method in brief: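 HUVEC co-cultured with PBMC were dosed with chemical, and CD69 was measured by ELISA with fluorescence read-out 24 h later. Bidirectional curve fitting used DMSO as negative control and activity baseline.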

[7] = read-out: Monocyte Chemoattractant Protein-1 (MCP1), CCL2 (gene 6347); test: BSK_SAg_MCP1: BioMAP Diversity Plus: SAg Assay for Monocyte Chemoattractant Protein-1 (MCP1) Biomarker Activity (AID 2283090); conditions: primary human HUVEC with PBMC; actives raise or lower the signal
Method in brief: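 Values derive from bidirectional fitting of ELISA-measured MCP1 against DMSO controls. Readings were taken 24 h after dosing human vascular endothelial cells co-cultured with peripheral blood mononuclear cells under superantigen stimulation.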

[8] = read-out: E-selectin (Homo sapiens) (UniProt P16581); test: BSK_SAg_Eselectin: BioMAP Diversity Plus: SAg Assay for Eselectin Biomarker Activity (AID 2283091); conditions: primary human HUVEC with PBMC; actives raise or lower the signal
Method in brief: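 E-selectin ELISA readout at 24 h post-dosing in human umbilical vein endothelial cell/PBMC co-culture; gain or loss of signal fitted relative to DMSO baseline.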

[9] = read-out: Monokine induced gamma interferon (MIG), CXCL9 (gene 4283); test: BSK_SAg_MIG: BioMAP Diversity Plus: SAg Assay for Monokine induced gamma interferon (MIG) Biomarker Activity (AID 2283092); conditions: primary human HUVEC with PBMC; actives raise or lower the signal
Method in brief: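 HUVEC plus human PBMC co-culture, chemicals dosed and MIG (CXCL9) quantified by ELISA at 24 h. Bidirectional curve fitting against DMSO as negative control and baseline, so both gain and loss of signal count as activity.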

[10] = BSK_SAg_PBMCCytotoxicity: PBMC Cytotoxicity Assessment in the BioMAP Diversity Plus: SAg Assay (AID 2283093); conditions: primary human HUVEC with PBMC;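 note: PBMC viability measured as Alamar Blue reduction fluorescence at 546/580 nm; fitted both ways against DMSO so a hit may be loss or gain of signal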;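 for AC50: PBMC superantigen activated with SEB plus TSST-1 one hour after compound addition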
Method in brief: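 Alamar Blue reduction (6 h, 546/580 nm) reports PBMC cytotoxicity after 90 h superantigen activation (SEB, TSST-1; 20 ng/mL final each) with 1 h compound pre-treatment. Gain or loss of signal fitted versus DMSO.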

[11] = read-out: Interleukin-8 (IL8), CXCL8 (gene 3576); test: BSK_SAg_IL8: BioMAP Diversity Plus: SAg Assay for Interleukin-8 (IL8) Biomarker Activity (AID 2283094); conditions: primary human HUVEC with PBMC; actives raise or lower the signal
Method in brief: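 Primary human endothelial cells with PBMC, exposed 24 h; IL-8 determined by ELISA, analysed bidirectionally relative to DMSO.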

[12] = BSK_SAg_Proliferation: Cell Proliferation Assessment in the BioMAP Diversity Plus: SAg Assay (AID 2283095); conditions: primary human HUVEC with PBMC;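 note: relative cell number as total protein by SRB absorbance in sub-confluent culture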
Method in brief: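 A human primary co-culture of umbilical vein endothelium and blood mononuclear cells receives compound; relative cell number is quantified at 96 h by SRB staining and 560 nm absorbance, with DMSO-referenced bidirectional curve fitting.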

[13] = BSK_SAg_SRB: Viability Assessment in the BioMAP Diversity Plus: SAg Assay (AID 2283096); conditions: primary human HUVEC with PBMC;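 note: cells read one day after compound addition; hits may be either gain or loss of signal compared with DMSO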
Method in brief: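 This overt-cytotoxicity endpoint quantifies protein in human endothelial/PBMC co-cultures at 24 h using SRB absorbance (560 nm) after trichloroacetic acid fixation. Values reflect signal change from the DMSO negative control, fitted bidirectionally.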

CD40, CD40 (gene 958) = test: BSK_SAg_CD40: BioMAP Diversity Plus: SAg Assay for CD40 Biomarker Activity (AID 2283088); conditions: primary human HUVEC with PBMC; actives raise or lower the signal
Method in brief: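 HUVEC/PBMC co-culture, 24 h post-dose; CD40 by ELISA, fluorescence intensity; bidirectional fit vs DMSO negative control.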

[14] = molecular target: human CYP19A1, CYP19A1 (gene 1588) (UniProt P11511); test: NVS_ADME_hCYP19A1: NovaScreen (NVS) CYP450-related Enzyme Activity (ADME) Assay for human CYP19A1 (AID 2283098; active = hit-call score of the fitted dose curve at least 0.9, where 1 is the maximum;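 for AC50: potency for inhibitors seen as loss of fluorescent enzyme signal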)
Chain of human CYP19A1, CYP19A1 (gene 1588) (P11511 whole entry, looked up): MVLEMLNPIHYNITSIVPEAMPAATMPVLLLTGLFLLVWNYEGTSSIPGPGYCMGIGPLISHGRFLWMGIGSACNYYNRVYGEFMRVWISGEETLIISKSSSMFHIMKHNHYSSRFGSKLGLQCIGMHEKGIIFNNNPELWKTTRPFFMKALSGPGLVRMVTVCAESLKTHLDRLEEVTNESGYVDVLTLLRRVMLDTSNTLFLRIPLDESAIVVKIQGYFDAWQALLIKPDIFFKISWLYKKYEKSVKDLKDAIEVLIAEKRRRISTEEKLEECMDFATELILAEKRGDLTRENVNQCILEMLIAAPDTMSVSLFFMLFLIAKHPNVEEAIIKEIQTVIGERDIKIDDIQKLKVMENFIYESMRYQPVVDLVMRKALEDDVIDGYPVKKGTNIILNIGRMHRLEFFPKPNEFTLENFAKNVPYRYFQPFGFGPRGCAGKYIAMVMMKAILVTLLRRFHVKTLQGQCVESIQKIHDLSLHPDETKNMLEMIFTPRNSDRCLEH
Method in brief: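 Compounds were first screened at 10 uM in duplicate against purified enzyme, with a fluorogenic substrate and fluorescence intensity detection after 0.5 h. Inhibition appears as reduced signal against acetonitrile control.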

[15] = molecular target: human CYP1A1, CYP1A1 (gene 1543) (UniProt P04798); test: NVS_ADME_hCYP1A1: NovaScreen (NVS) CYP450-related Enzyme Activity (ADME) Assay for human CYP1A1 (AID 2283100; active = hit-call score of the fitted dose curve at least 0.9, where 1 is the maximum)
Chain of human CYP1A1, CYP1A1 (gene 1543) (P04798 whole entry, looked up): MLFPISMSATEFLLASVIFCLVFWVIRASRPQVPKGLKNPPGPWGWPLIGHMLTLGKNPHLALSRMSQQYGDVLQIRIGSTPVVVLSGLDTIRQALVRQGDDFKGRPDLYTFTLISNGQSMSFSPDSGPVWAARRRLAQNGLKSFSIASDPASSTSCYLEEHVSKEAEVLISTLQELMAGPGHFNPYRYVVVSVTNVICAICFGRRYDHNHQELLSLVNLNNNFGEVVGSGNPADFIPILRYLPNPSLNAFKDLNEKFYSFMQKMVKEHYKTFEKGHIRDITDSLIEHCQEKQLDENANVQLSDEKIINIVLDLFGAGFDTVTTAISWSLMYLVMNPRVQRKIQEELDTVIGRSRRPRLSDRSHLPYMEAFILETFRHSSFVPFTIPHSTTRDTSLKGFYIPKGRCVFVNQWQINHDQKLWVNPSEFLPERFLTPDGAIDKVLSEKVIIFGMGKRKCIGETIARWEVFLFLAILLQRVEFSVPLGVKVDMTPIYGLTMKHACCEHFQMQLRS
Method in brief: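 Read-out: fluorescence intensity from enzymatic turnover of substrate by recombinant CYP1A1, loss of signal indicating inhibition. Incubation 1 h post-dose. Primary single-point 10 uM in duplicate; actives rerun singly with top concentration 20 uM.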

[16] = read-out: Macrophage colony-stimulating factor (MCSF), CSF1 (gene 1435); test: BSK_LPS_MCSF: BioMAP Diversity Plus: LPS Assay for Macrophage colony-stimulating factor (MCSF) Biomarker Activity (AID 2283083); conditions: primary human HUVEC with PBMC; actives raise or lower the signal
Method in brief: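 HUVEC + PBMC co-culture (human primary), 24 h post-dose; M-CSF by ELISA; gain/loss of signal fitted bidirectionally vs DMSO baseline.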

[17] = molecular target: human CYP2A6, CYP2A6 (gene 1548) (UniProt P11509); test: NVS_ADME_hCYP2A6: NovaScreen (NVS) CYP450-related Enzyme Activity (ADME) Assay for human CYP2A6 (AID 2283099; active = hit-call score of the fitted dose curve at least 0.9, where 1 is the maximum)
Chain of human CYP2A6, CYP2A6 (gene 1548) (P11509 whole entry, looked up): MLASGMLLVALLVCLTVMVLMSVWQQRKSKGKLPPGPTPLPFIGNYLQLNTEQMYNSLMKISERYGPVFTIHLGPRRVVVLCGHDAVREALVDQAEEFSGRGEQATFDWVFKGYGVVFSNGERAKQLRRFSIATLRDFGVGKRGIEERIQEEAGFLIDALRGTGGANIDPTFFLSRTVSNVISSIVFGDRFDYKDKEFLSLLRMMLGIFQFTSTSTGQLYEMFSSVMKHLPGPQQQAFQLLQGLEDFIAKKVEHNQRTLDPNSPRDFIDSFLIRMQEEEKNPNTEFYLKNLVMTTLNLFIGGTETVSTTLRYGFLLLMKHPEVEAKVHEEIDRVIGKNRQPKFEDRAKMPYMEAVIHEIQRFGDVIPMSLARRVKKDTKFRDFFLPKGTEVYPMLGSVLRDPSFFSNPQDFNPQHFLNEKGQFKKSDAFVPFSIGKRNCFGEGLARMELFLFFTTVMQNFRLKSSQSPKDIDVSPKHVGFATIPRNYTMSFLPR
Method in brief: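 Insect-cell-expressed human CYP2A6 enzyme activity measured by fluorescence intensity 0.5 hour post-dosing. Compounds screened at 10 uM in duplicate, then hits tested singly in concentration series (max 20 uM); acetonitrile baseline.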

Measured: AC50

Chain of E-selectin (Homo sapiens) (P16581 whole entry, looked up): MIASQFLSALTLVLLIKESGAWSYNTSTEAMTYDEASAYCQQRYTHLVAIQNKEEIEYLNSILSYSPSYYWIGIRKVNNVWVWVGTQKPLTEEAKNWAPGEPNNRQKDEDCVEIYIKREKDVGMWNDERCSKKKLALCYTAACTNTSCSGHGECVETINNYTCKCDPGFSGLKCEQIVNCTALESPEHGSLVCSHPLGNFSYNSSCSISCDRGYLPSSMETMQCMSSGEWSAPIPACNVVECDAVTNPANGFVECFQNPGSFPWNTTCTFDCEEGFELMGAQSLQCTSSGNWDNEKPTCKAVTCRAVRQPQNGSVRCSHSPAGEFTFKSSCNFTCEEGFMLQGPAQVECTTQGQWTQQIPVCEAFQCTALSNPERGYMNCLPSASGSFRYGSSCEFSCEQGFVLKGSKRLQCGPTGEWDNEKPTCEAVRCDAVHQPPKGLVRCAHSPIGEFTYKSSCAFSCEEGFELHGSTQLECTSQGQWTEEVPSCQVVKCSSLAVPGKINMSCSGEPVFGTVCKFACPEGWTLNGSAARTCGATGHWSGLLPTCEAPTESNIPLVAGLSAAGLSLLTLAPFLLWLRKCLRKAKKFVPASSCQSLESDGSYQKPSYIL
Chain of Tumor necrosis factor (Homo sapiens) (P01375 whole entry, looked up): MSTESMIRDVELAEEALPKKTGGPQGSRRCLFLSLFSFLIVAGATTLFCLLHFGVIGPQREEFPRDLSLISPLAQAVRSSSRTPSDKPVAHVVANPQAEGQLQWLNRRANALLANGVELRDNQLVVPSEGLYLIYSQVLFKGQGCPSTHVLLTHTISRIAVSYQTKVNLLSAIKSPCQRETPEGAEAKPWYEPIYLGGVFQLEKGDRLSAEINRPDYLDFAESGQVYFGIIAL

CCNc1nc(Cl)nc(NC(C)(C)C#N)n1
active: [5] 3.97 µM | [8] 4.59 µM
not listed: CD40, CD40 (gene 958) | [14] | [15] | [16] | [17]
inactive: all other assays above

C=C(C)[C@H]1Cc2c(ccc3c2O[C@@H]2COc4cc(OC)c(OC)cc4[C@@H]2C3=O)O1
inactive: [5] | [10] | [14] | [15]
active: [2] 26.8 µM | [3] 0.702 µM | [4] 8.75 µM | [6] 5.99 µM | CD38, CD38 (gene 952) 5.59 µM | CD40, CD40 (gene 958) 7.75 µM | CD69, CD69 (gene 969) 3.97 µM | [7] 16.7 µM | [8] 4.05 µM | [9] 27.2 µM | [11] 1.61 µM | [12] 5.57 µM | [13] 5.52 µM

C#CCC1=C(C)C(OC(=O)C2C(C=C(C)C)C2(C)C)CC1=O (stereo unspecified)
active: [1] 31.9 µM | [2] 33.4 µM | [3] 3.87 µM | [5] 32.9 µM | [6] 14.8 µM | CD38, CD38 (gene 952) 33.7 µM | CD69, CD69 (gene 969) 29.8 µM | [7] 30 µM | [8] 31.3 µM | [9] 36.6 µM | [10] 32.9 µM | [11] 26 µM | [12] 34 µM | [13] 26.9 µM
inactive: [4]

C[Si](Cn1cncn1)(c1ccc(F)cc1)c1ccc(F)cc1
inactive: [1] | [2] | [4] | [5] | [6] | CD69, CD69 (gene 969) | [9] | [10] | [13]
active: [3] 1.62 µM | [16] 14.7 µM | CD38, CD38 (gene 952) 29.9 µM | [7] 28.9 µM | [8] 19.8 µM | [11] 16.8 µM | [12] 22.5 µM | [14] 3.78 µM | [17] 1.75 µM | [15] 3.27 µM
